Measurements from PubChem BioAssay (Tox21).
Where “and” joins values, the source holds several entries; their conditions need not be identical. Equal entries are not always repeated. Results filed as inconclusive are left out. Calls of active or inactive are those of the source. Unless noted, calls follow the shape of the dose curve; as a rule, active = well fitted curve in the direction sought with a large enough effect in the repeat runs; inconclusive = weak or mixed curves; inactive = no such curve, though single readings can be large; an effect the other way counts as inactive or inconclusive.

Legend:
[1] = qHTS assay to identify small molecule antagonists of the glucocorticoid receptor (GR) signaling pathway - cell viability counter screen (AID 720693); also: nearly all actives have a fitted effect of over 55% in size; also: potency is read from the fitted curve at half-maximal effect
[2] = qHTS assay for identifying genotoxic compounds that show differential cytotoxicity against isogenic chicken DT40 cell lines with known DNA damage response pathways - wild type cell line (AID 743012); also: nearly all actives have a fitted effect of over 60% in size; also: potency is read from the fitted curve at half-maximal effect
Outline: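 Viability by ATP luminescence (CellTiter-Glo, 30 min RT) after 40 h compound treatment at 37 C/5% CO2, using 300 parental DNA repair-proficient DT40 cells per well.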

[3] = qHTS assay for identifying genotoxic compounds that show differential cytotoxicity against isogenic chicken DT40 cell lines with known DNA damage response pathways - Rev3 mutant cell line (AID 743014); also: nearly all actives have a fitted effect of over 55% in size; also: potency is read from the fitted curve at half-maximal effect
[4] = qHTS assay for identifying genotoxic compounds that show differential cytotoxicity against isogenic chicken DT40 cell lines with known DNA damage response pathways - Rad54/Ku70 mutant cell line (AID 743015); also: nearly all actives have a fitted effect of over 60% in size; also: potency is read from the fitted curve at half-maximal effect
[5] = qHTS assay to identify small molecule antagonists of the androgen receptor (AR) signaling pathway - cell viability counter screen (AID 743033; also: nearly all actives have a fitted effect of over 45% in size; also: potency is read from the fitted curve at half-maximal effect)
[6] = qHTS assay to identify small molecule antagonists of the androgen receptor (AR) signaling pathway using the MDA cell line - cell viability counter screen (AID 743041; also: nearly all actives have a fitted effect of over 45% in size; also: potency is read from the fitted curve at half-maximal effect)
Outline: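 In this qHTS counter assay, fluorescence intensity after CellTiter-Fluor addition indicated viability of MDA-kb2 AR-luc cells given compounds and R1881 for 16 h at 37C.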

[7] = molecular target: Androgen receptor (Homo sapiens) (UniProt P10275); assay: qHTS assay to identify small molecule antagonists of the androgen receptor (AR) signaling pathway (AID 743035; active = well fitted inhibition curve with a large enough effect in the signal ratio in the repeat runs, not every such curve was filed as active; the % refers to the signal ratio; also: potency is read from the fitted curve at half-maximal effect)
Outline: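 Antagonist mode: AR-bla HEK293 cells co-treated with test compounds and agonist R1881 for 16 h at 37C, 5% CO2. Beta-lactamase activity read as FRET fluorescence after 2 h room-temperature substrate loading.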

[8] = molecular target: Androgen receptor (Homo sapiens) (UniProt P10275); assay: qHTS assay to identify small molecule agonists of the androgen receptor (AR) signaling pathway using the MDA cell line (AID 743040; also: nearly all actives have a fitted effect of over 20% in size)
Outline: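 Cell-based luciferase reporter: MDA-kb2, MMTV promoter (AR + GR response elements). 16 h compound exposure at 37C; ONE-Glo, 30 min RT, luminescence.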

[9] = molecular target: Androgen receptor (Homo sapiens) (UniProt P10275); assay: qHTS assay to identify small molecule antagonists of the androgen receptor (AR) signaling pathway using the MDA cell line (AID 743042; also: nearly all actives have a fitted effect of over 55% in size; also: potency is read from the fitted curve at half-maximal effect)
Outline: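 MDA-kb2 cells (human breast carcinoma, stably carrying an MMTV-luciferase reporter responsive to AR and GR) were plated at 3,000 cells/well and preincubated 5 hr at 37C, then given compound plus R1881 agonist for 16 h. ONE-Glo luminescence was read.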

[10] = molecular target: Androgen receptor (Homo sapiens) (UniProt P10275); assay: qHTS assay to identify small molecule agonists of the androgen receptor (AR) signaling pathway (AID 743036; active = well fitted activation curve with a large enough effect in the signal ratio in the repeat runs, with a control signal flat, not every such curve was filed as active; the % refers to the signal ratio)
Outline: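 Beta-lactamase under UAS control, stably integrated in HEK293 GripTite cells, reports receptor activation. After 16 h compound treatment, cells received FRET substrate for 2 h at room temperature before fluorescence reading.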
% is scaled to controls: 0 for no effect and ±100 for the full control effect.

Androgen receptor (Homo sapiens), sequence (P10275 whole entry, looked up): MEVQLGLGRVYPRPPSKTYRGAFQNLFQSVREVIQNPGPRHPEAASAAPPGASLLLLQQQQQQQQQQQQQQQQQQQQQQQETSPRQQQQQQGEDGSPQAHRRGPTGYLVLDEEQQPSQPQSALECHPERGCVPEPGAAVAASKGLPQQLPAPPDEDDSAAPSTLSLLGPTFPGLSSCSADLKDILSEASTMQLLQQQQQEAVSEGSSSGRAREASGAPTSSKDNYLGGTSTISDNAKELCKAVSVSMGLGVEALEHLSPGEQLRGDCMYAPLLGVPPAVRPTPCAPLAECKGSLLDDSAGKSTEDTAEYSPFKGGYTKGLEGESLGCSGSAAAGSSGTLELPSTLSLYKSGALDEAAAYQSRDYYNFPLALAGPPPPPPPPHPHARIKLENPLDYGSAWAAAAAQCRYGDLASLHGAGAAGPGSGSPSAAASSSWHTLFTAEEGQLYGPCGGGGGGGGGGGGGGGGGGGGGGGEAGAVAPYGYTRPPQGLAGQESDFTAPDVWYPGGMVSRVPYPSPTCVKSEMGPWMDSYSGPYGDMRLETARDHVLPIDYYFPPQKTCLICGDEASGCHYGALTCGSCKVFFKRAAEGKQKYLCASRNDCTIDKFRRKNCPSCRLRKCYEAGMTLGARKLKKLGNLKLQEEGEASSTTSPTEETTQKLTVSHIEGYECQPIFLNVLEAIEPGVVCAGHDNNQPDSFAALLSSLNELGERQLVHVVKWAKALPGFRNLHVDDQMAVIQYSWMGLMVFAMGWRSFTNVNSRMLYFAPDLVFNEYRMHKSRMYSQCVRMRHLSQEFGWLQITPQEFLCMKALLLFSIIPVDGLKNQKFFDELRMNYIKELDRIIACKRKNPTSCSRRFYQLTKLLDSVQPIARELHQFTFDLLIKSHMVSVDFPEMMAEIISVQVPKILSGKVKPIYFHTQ

O=c1c2ccccc2c(=O)c2c1cc(Cl)c1[nH]c3c([nH]c12)c(Cl)cc1c(=O)c2ccccc2c(=O)c13
inactive: Potency [1] | Potency [2] | Potency [3] | Potency [4] | Potency [5] | Potency [6]

C#CC1(O)CCCCC1
inactive: Potency [1] | Potency [2] | Potency [3] | Potency [4] | Potency [5] | Potency [6]

O=C1C2(Cl)C3(Cl)C4(Cl)C(Cl)(Cl)C5(Cl)C3(Cl)C1(Cl)C5(Cl)C24Cl (stereo not drawn)
active: Potency [1] 24.1 µM | Potency [2] 30.1 µM and 29.3 µM | Potency [3] 13.5 µM and 32.9 µM | Potency [4] 19 µM and 26.1 µM | Potency [5] 38.3 µM and 46.9 µM | Potency [7] 23.5 µM | Potency [9] 60.1 µM
inactive: outcome [8]

C1=CCC=C1
inactive: Potency [1] | Potency [2] | Potency [3] | Potency [4] | Potency [5] | Potency [6]

BrCCCBr
inactive: Potency [1] | Potency [2] | Potency [3] | Potency [4] | Potency [5] | Potency [7] | outcome [10] | outcome [8] | Potency [6] | Potency [9]

Cc1ccc(C)c2ccccc12
inactive: Potency [1] | Potency [2] | Potency [3] | Potency [4] | Potency [5] | Potency [7] | outcome [10] | outcome [8] | Potency [6] | Potency [9]

CCCCCCC[CH2][Sn]([Cl])([Cl])[CH2]CCCCCCC
inactive: Potency [2] | Potency [3] | Potency [4] | Potency [5] | outcome [8] | Potency [6] | Potency [9]
active: Potency [1] 54.9 µM | Potency [7] 21.9 µM

CCC(OC(C)=O)C(CC(C)NC)(c1ccccc1)c1ccccc1 (stereo not drawn)
inactive: Potency [1] | Potency [5] | outcome [8]
active: Potency [2] 7.76 µM | Potency [3] 15.5 µM | Potency [4] 15.5 µM | Potency [7] 49.4 µM | Potency [6] 27.5 µM | Potency [9] 21.9 µM

CCCCON=O
inactive: Potency [1] | Potency [2] | Potency [3] | Potency [4] | Potency [5] | Potency [6]

COC(=O)/C=C(\C)OP(=O)(OC)OC
active: Potency [3] 24.3 µM
inactive: Potency [1] | Potency [2] | Potency [4] | Potency [5] | Potency [6]

S=C=Nc1ccccc1
inactive: Potency [1] | Potency [2] | Potency [3] | Potency [4] | Potency [5] | Potency [7] | outcome [10] | outcome [8] | Potency [6] | Potency [9]

Fc1ccc(C(OCCN2CCN(CCCc3ccccc3)CC2)c2ccc(F)cc2)cc1
inactive: outcome [10] | outcome [8]
active: Potency [1] 21.3 µM | Potency [2] 2.11 µM | Potency [3] 2.11 µM | Potency [4] 3.76 µM | Potency [5] 21.3 µM | Potency [7] 15.1 µM | Potency [6] 21.1 µM | Potency [9] 16.8 µM

FC(F)C(F)(F)OCC(Cn1cncn1)c1ccc(Cl)cc1Cl (stereo not drawn)
active: Potency [2] 3.05 µM | Potency [3] 4.83 µM | Potency [4] 7.65 µM | Potency [5] 54.6 µM
inactive: Potency [1]

CC[C@H](C)[C@H]1O[C@]2(C=C[C@@H]1C)C[C@@H]1C[C@@H](C/C=C(\C)[C@@H](O[C@H]3C[C@H](OC)[C@@H](O[C@H]4C[C@H](OC)[C@@H](NC)[C@H](C)O4)[C@H](C)O3)[C@@H](C)/C=C/C=C3\CO[C@@H]4[C@H](O)C(C)=C[C@@H](C(=O)O1)[C@]34O)O2
active: Potency [1] 12.3 µM | Potency [2] 0.686 µM | Potency [3] 0.686 µM | Potency [4] 0.864 µM | Potency [5] 2.19 µM | Potency [6] 21.7 µM

O=P(Cl)(Cl)Cl
inactive: Potency [1] | Potency [2] | Potency [3] | Potency [4] | Potency [5] | Potency [6]

COC(=O)c1cc(Oc2ccc(Cl)cc2Cl)ccc1[N+](=O)[O-]
active: Potency [2] 9.69 µM | Potency [3] 12.2 µM | Potency [4] 24.3 µM
inactive: Potency [1] | Potency [5] | Potency [6]

Oc1ccc2[nH]cc(CCCCN3CC=C(c4ccccc4)CC3)c2c1
active: Potency [2] 5.96 µM | Potency [3] 5.96 µM | Potency [4] 7.5 µM
inactive: Potency [1] | Potency [5] | Potency [6]

CC(Cc1ccc2c(c1)OCO2)NO (stereo not drawn)
inactive: Potency [1] | Potency [2] | Potency [3] | Potency [4] | Potency [5] | Potency [6]

CC(=O)O.CC(=O)O.CC(=O)O.CC(=O)O.CC(=O)O.CC(=O)O.CC(=O)O.O.O.[Cr].[Cr].[Cr]
inactive: Potency [1] | Potency [2] | Potency [3] | Potency [4] | Potency [5] | Potency [6]

Brc1cccc(-c2ccccc2)c1
inactive: Potency [1] | Potency [2] | Potency [3] | Potency [4] | Potency [5] | Potency [6]

CCc1cccc(C)c1N(C(=O)CCl)[C@@H](C)COC
active: Potency [2] 13.7 µM | Potency [3] 19.3 µM | Potency [4] 30.6 µM
inactive: Potency [1] | Potency [5] | Potency [6]

CC(=O)[O-].CC(=O)[O-].CC(=O)[O-].[Sb+3]
inactive: viability change, negative = cytotoxic [1] -0.477% [at 7.04 µM] | activity change, negative = cytotoxicity [2] -1.26% [at 8.52 µM] | activity, negative = cytotoxicity [3] 0.291% [at 8.53 µM] | activity change, negative = cytotoxicity [4] -0.679% [at 8.55 µM] | activity change, negative = cytotoxicity [5] -2.21% [at 7.04 µM] | viability change, negative = cytotoxic [6] -11.1% [at 8.47 µM]

[O-][Cl+3]([O-])([O-])O
inactive: Potency [1] | Potency [2] | Potency [3] | Potency [4] | Potency [5] | Potency [6]

CC(=O)[O-].CC(=O)[O-].[Co+2]
inactive: Potency [1] | Potency [2] | Potency [3] | Potency [4] | Potency [5] | Potency [6]

CCC(C)Br (stereo not drawn)
inactive: Potency [1] | Potency [2] | Potency [3] | Potency [4] | Potency [5] | Potency [6]
